From PubChem BioAssay
Only some compounds are listed: those with a hit (about 4.6% of all), similar ones and a draw of the others.
KLK7 zymogen act: proKLK7 (human) activation, primary screen. P49862. purified proKLK7, EDANS-DABCYL substrate fluorescence; 100% is mature enzyme control, 0% vehicle. activation, % at 7 µM. 370,000 compounds, 0.9% hits;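 active = activation above the mean of all tested compounds plus 3 SD, computed per campaign excluding outliers beyond control limits, cut at about 13% in these data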
FAS-TE inh: FAS thioesterase (human) inhibition; P49327; recombinant FAS-TE, OMFH fluorogenic substrate, fluorescence endpoint; inhibition, % at 15 µM; 360,000 compounds, 0.67% hits;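 active = compounds whose normalised, plate-corrected inhibition of enzyme fluorescence in the single-dose primary screen is 50% or more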
Target sequence (P49327 whole entry, looked up): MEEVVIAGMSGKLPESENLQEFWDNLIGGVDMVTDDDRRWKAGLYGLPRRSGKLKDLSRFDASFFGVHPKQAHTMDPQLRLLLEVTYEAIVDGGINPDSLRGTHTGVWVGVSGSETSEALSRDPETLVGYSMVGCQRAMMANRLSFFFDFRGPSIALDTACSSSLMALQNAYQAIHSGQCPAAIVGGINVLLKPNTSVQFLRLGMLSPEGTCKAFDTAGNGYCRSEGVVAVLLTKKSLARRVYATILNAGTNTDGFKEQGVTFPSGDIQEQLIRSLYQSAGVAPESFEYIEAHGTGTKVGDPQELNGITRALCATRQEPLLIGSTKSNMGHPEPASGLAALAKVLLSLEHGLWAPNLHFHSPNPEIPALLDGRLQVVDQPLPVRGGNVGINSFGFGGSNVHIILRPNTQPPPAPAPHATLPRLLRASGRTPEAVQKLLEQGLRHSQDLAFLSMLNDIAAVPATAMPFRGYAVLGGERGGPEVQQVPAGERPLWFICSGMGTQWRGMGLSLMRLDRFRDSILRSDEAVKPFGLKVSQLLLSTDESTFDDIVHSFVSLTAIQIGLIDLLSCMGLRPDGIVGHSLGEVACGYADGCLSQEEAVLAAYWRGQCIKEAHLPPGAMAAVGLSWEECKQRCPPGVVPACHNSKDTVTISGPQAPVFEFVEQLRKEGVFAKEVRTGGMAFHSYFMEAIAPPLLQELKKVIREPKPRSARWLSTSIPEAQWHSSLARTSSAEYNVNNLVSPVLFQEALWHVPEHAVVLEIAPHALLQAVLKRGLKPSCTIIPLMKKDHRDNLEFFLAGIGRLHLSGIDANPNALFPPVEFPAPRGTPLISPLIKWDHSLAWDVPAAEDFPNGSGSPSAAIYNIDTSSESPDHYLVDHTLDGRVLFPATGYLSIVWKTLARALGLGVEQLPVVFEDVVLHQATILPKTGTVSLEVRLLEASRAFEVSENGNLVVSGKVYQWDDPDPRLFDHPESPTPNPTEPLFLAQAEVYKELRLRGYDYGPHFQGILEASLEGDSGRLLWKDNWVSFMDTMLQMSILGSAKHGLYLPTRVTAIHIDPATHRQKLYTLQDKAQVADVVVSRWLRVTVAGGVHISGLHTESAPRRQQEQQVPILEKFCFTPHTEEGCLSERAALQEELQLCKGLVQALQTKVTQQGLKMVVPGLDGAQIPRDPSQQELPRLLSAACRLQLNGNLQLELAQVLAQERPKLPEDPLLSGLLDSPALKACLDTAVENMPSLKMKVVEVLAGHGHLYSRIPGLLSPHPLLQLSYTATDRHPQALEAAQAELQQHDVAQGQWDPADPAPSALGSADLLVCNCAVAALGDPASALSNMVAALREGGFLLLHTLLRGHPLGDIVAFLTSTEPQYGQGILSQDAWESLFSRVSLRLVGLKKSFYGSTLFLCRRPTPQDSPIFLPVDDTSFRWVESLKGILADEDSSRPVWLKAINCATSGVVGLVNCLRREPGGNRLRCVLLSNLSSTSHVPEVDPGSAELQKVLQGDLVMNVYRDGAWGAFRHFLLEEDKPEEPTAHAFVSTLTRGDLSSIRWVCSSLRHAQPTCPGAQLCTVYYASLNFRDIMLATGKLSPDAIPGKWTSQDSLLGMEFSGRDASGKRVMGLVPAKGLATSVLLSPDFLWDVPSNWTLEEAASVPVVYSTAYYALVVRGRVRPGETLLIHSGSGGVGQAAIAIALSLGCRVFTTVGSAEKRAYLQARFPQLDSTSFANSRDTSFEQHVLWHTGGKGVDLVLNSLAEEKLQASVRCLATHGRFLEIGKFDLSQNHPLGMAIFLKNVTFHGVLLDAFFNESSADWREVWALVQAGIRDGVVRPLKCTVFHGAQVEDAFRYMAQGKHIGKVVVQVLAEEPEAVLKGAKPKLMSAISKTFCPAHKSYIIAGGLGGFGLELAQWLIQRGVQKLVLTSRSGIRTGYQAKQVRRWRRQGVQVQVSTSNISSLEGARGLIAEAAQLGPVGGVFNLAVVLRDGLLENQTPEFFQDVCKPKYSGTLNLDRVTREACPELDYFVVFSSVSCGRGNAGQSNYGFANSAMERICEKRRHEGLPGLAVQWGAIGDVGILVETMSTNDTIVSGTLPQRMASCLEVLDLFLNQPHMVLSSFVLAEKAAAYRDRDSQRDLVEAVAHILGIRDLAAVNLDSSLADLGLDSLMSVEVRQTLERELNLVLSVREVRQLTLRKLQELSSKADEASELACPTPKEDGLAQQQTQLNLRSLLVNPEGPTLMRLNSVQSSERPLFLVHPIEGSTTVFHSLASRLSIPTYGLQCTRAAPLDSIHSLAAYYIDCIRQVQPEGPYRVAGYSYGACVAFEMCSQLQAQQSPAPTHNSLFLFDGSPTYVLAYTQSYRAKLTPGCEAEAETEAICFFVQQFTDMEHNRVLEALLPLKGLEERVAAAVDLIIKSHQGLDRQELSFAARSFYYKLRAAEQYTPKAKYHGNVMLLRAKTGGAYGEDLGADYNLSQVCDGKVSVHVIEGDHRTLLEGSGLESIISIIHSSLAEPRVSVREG
ADAM17 inh: inhibitors of human ADAM17. P78536. recombinant ADAM17, EDANS/DABCYL FRET peptide cleavage. inhibition, % at 6.95 µM. 370,000 compounds, 0.83% hits. AID 720648;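 active = inhibition above the mean of compounds lying between control limits plus 3 SD, set per campaign, cut at about 8.5% in these data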
ADAM10 inh: inhibits human ADAM10 | inhibition, % at 7 µM | recombinant ADAM10, EDANS/DABCYL FRET peptide cleavage, 3 h | 370,000 compounds, 0.62% hits | O14672;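 active = inhibition above a per-campaign cutoff equal to the mean of compounds falling between control-based bounds plus 3 SD, cut at about 20% in these data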
GRIN3A LBD mod: modulators (binders) of human NR3A ligand-binding domain. NR3A LBD differential scanning fluorimetry, Tm shift; 0% = protein alone, 100% = glycine-bound protein. Tm shift relative to glycine control, % at 25 µM. 340,000 compounds, 2.5% hits. AID 1259313;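 active = melting temperature shift of at least 10% of the positive control shift, at one fixed dose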
A number is an active result; – = inactive; · = not tested or not shown.

SMILES	KLK7 zymogen act	FAS-TE inh	ADAM17 inh	ADAM10 inh	GRIN3A LBD mod
O=C1ON=C(c2ccccc2)/C1=C/c1ccc(O)c(O)c1	–	–	–	–	16
O=c1c2ccccc2n(Cc2ccccc2)n1[C@@H](Cc1ccccc1)Cn1cc(-c2ccc(-c3ccccc3)cc2)nn1	–	·	–	–	·
CC(OC(=O)c1ccc2ccccc2c1)C(=O)N(C)Cc1ccccc1 (centres undefined)	–	–	–	–	–
CC(C)=CC(=O)Nc1ccc(OCc2ccccc2)cc1	–	–	–	–	28.4
FC(F)(F)c1ccccc1/C=N/N1CCN(Cc2ccccc2)CC1	–	–	–	–	18
CC(C)=CCC[C@](C)(O)C1CC[C@]2(C)C1C(O)CC1[C@@]3(C)CCC(O)C(C)(C)C3C(O[C@@H]3OC(CO)C(O)C(O)C3O[C@@H]3OC(C)C(O)C(O)C3O)C[C@]12C (some centres undefined)	–	–	–	–	10
CCCCCn1cc(CCC(=O)Nc2ccc(Oc3cccnc3)cc2)c2ccccc21	–	·	–	–	·
NC(=S)N/N=C/c1ccccc1	–	–	–	–	–
O=C(CSc1nnc(-c2cccnc2)n1-c1ccccc1)Nc1cccc2ccccc12	–	·	–	–	·
CCOC(=O)c1[nH]c2ccc(OC)cc2c1NC(=S)N1CCN(c2cccc(C)c2C)CC1	–	–	–	–	12
CN1C(=O)Cc2cc(S(=O)(=O)N3CCN(c4cccc(C(F)(F)F)c4)CC3)ccc21	–	–	–	–	24
Cn1cnc([N+](=O)[O-])c1Oc1cccc2ccccc12	–	–	–	–	–
CCN(CC(=O)N1CCC(C)CC1)S(=O)(=O)c1ccc(C)cc1	–	–	–	–	–
C=CCN1C(=O)[C@@H](CC(=O)NCC23CC4CC(CC(C4)C2)C3)[C@]2(C(=O)OCC)CCCCC/C=C/12	–	·	–	–	·
O=C(Nc1ccc(-c2nc3ccccc3o2)cc1)c1cccnc1	–	–	–	–	25
COc1ccc(N2C(=O)c3ccccc3NC2c2cccnc2)cc1 (centres undefined)	–	–	–	–	–
Cc1ccc2[nH]c3ccccc3c(=O)c2c1	19.1	–	–	–	–
Cc1ccc(NC(=O)CSc2nnc(NC(=O)c3ccco3)s2)cc1	–	–	–	–	13
Cn1c(=O)c2cc(S(=O)(=O)N3CCN(c4ccccc4Cl)CC3)ccc2n(C)c1=O	–	·	–	–	·
C#CCOCCOCCOCCNc1nc(N2CCN(C(=O)CCCCCCCCCCNC(=O)[C@H](CCCCN)n3cc(CCCC(=O)O)nn3)CC2)nc(N2CCN(C(=O)CCCCCCCCCCNC(=O)[C@@H]([C@H](C)O)n3cc(C)nn3)CC2)n1	·	–	·	·	–
Cc1ccc(Cl)cc1NC(=O)c1ccccc1OCC(=O)Nc1ccc(Cl)cc1	–	–	–	–	30
N#C/C(=C/c1ccc(N2CCCCC2)cc1)c1cccc(F)c1	–	–	–	–	11.6
COc1ccc(C)cc1S(=O)(=O)N(CC(=O)Nc1cccc([N+](=O)[O-])c1)c1ccc(C)c(C)c1	–	–	–	–	33
CNC(=S)Nc1cc(C(F)(F)F)ccc1Cl	–	–	–	–	–
COc1cc(/C=C2\C(=O)ON=C2c2ccc(Cl)cc2)ccc1O	–	·	–	–	–
SMILES	KLK7 zymogen act	FAS-TE inh	ADAM17 inh	ADAM10 inh	GRIN3A LBD mod
COc1ccc(C(=O)Nc2ccccc2C(=O)N2CCOCC2)cc1Br	–	–	–	–	–
CCOC(=O)C1=C(C)Nc2sc(C(=O)c3ccc(F)cc3)c(N)c2C1c1ccc(C(=O)OC)cc1 (centres undefined)	–	–	–	–	13
COCOc1ccc(/C=C/C(=O)c2c(OCOC)cc(OCOC)c(CC=C(C)C)c2O)cc1OCOC	·	–	·	·	–
O=C(Cc1ccccc1)Nn1c(O)c(/C=C2\C=Nc3ccccc32)sc1=S	–	–	–	–	26
CC(COc1cccc(C(F)(F)F)c1)CN1CCC(C(O)(c2ccccc2)c2ccccc2)CC1 (centres undefined)	–	·	–	–	·
COc1ccc(S(=O)(=O)NNC(=O)c2cc3cc4ccccc4nc3s2)cc1	–	–	–	–	29
CCN(CC)Cc1ccc(OC)c(Cl)c1	–	–	–	–	14
C=CCN1C(=O)[C@@H](CC(=O)N2CCN(C(=O)C3CC3)CC2)[C@]2(C(=O)OCC)CCCCC/C=C/12	–	·	–	–	·
O=C(CSc1ccc(C(F)(F)F)cc1[N+](=O)[O-])Nc1ccc2ccccc2c1	–	–	–	–	35
CCOC(=O)C(Oc1ccc2c(-c3ccccc3)cc(=O)oc2c1C)c1ccccc1 (centres undefined)	–	–	–	–	14
COc1ccc(NC(=S)N(CCC(C)C)C2CCN(C(C)C)CC2)cc1Cl	–	–	–	–	19
O=S(=O)(Nc1nc2ccccc2nc1N1CCN(c2ccccc2F)CC1)c1ccc(Cl)cc1	–	–	–	–	21
O=C(COCc1ccccc1)NC1CCCCN(Cc2ccc(Cl)cc2)C1=O (centres undefined)	–	·	–	–	·
Fc1cccc(CNC2CCC23CCC(c2ccccc2)CC3)c1 (centres undefined)	·	·	–	–	·
O=C(Nc1nc2ccc(F)cc2s1)c1ccc(N2CCCC2=O)cc1	–	–	–	–	11
O=C(N/N=C/C(Cl)=C\c1ccccc1)c1cccs1	–	–	–	–	13.2
COc1ccc(S(=O)(=O)N2CCC(C(=O)NCC3CCCO3)CC2)cc1C (centres undefined)	–	–	–	–	–
COc1cccc(-c2cc(C(=O)Nc3cccc(O)c3)no2)c1	–	–	–	–	24
C[C@@H]1CN(C(=O)OC(C)(C)C)CCN1c1ccc(N2CC[C@@H](O)C2)c(C#N)c1	–	·	–	–	·
CSc1nn(CCC#N)c(=O)[nH]c1=O	–	·	–	–	·
CCN(CC)CCCNC(=O)c1oc(=O)c2ccccc2c1-c1ccc(C)cc1	–	·	–	–	·
Cc1[nH]n(-c2c(Cl)cc(Cl)cc2Cl)c(=O)c1C=Nc1ccc(S(=O)(=O)N2CCOCC2)cc1	–	–	–	–	11.5
CCNC(=S)NNC(=O)c1cc(-c2ccc(OC)cc2)nc2ccccc12	–	–	–	–	–
COC(=O)c1cc(-c2ccc(-c3ccccc3)c(F)c2)c(=O)n2c1CCC2	–	·	–	–	·
CCN(CC)C(=O)CC[C@@H]1CC[C@]2(CCCN(Cc3ccccn3)C2)O1	–	·	–	–	·
SMILES	KLK7 zymogen act	FAS-TE inh	ADAM17 inh	ADAM10 inh	GRIN3A LBD mod
COc1cc(/C=N\NC(=O)c2sc(N)nc2C)cc(OC)c1OC	–	–	–	–	17
O=C(Nc1ccc(C2SCCS2)cc1)c1ccccc1	–	–	–	–	15
COc1cccc(NC(=O)c2ccccc2Oc2ccccc2)c1	–	–	–	–	–
O=C(COc1ccc(/C=N/NC(=O)c2ccc(O)cc2)cc1)Nc1cccc([N+](=O)[O-])c1	–	–	–	–	31
COc1ccc(NS(=O)(=O)c2ccc(N3CCCC3)c(NC(=S)Nc3ccc(SC(F)F)cc3)c2)cc1	–	–	–	–	12
Oc1ccccc1-c1ccn[nH]1	–	–	–	–	–
